Experimental findings from PubChem BioAssay (Tox21) are described below.

Inconclusive results are not listed. The source made the active and inactive calls. Calls come from the whole dose curve.

Sequence of Peroxisome proliferator-activated receptor delta (Homo sapiens) (Q03181 whole entry, looked up): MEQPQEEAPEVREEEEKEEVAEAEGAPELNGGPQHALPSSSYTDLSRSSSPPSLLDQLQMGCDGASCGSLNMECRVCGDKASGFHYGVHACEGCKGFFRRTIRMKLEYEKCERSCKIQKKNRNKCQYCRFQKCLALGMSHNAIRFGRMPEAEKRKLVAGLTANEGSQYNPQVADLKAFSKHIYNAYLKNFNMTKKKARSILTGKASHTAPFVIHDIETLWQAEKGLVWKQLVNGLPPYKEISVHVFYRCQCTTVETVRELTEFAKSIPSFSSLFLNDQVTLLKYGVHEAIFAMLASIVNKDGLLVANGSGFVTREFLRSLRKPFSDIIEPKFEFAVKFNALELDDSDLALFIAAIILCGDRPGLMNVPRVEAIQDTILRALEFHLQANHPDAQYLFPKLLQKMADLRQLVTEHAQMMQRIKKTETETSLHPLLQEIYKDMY

The experiment has as its target Peroxisome proliferator-activated receptor delta (Homo sapiens) (UniProt Q03181). As to the kind of experiment: qHTS assay to identify small molecule agonists of the peroxisome proliferator-activated receptor delta (PPARd) signaling pathway (AID 743212). The settings on record: HEK293H PPARd-UAS-bla, beta-lactamase FRET ratio, 17 h; series mostly up to 62.6 µM. The source says:
U.S. Tox21 Program National Center for Advancing Translational Sciences [NCATS] NIH Chemical Genomics Center [NCGC] U.S. Environmental Protection Agency [EPA] National Institutes of Environmental Health Sciences [NIEHS] National Toxicology Program [NTP] U.S. Food and Drug Administration [FDA] Tox21 Assay Overview: The peroxisome proliferator-activated receptors (PPARs) are lipid-activated transcription factors of the nuclear receptor superfamily with three distinct subtypes namely PPAR alpha, PPAR delta (PPARd) and PPAR gamma. All these subtypes heterodimerizes with Retinoid X receptor (RXR) and have different physiological functions. […] To identify the compounds that activate PPAR-delta signaling, GeneBLAzer PPAR delta UAS-bla HEK293H cell line (Invitrogen, Carlsbad, CA, USA) containing a beta-lactamase reporter gene under the control of an Upstream Activator Sequence (UAS) was used to screen the Tox21 compound library.
Tox21 Assay Protocol Summary: PPARd-bla cells were dispensed at 3000 cells/6uL/well in 1536-well black wall/clear bottom plates using a Multidrop Combi (Thermo Fisher Scientific, Waltham, MA) dispenser. After the assay plates were incubated at 37 C and 5% CO2 for 5 h, 23 nL of compounds dissolved in DMSO, positive controls or DMSO only was transferred to the assay plate by a Pintool station (Kalypsys, San Diego, CA). The assay plates were incubated at 37C for 17 h. After 1 uL of LiveBLAzerTM B/G FRET substrate was added using a Bioraptr Flying Reagent Dispenser (FRD) workstation (Beckman Coulter, Indianapolis, IN, USA), the plates were incubated at room temperature for 2 h, and fluorescence intensity was measured by an Envision plate reader (PerkinElmer, Shelton, CT).
In general terms: In qHTS, concentration-response curves come from the screen itself.
Turning to `N#Cc1ccncc1`, the result was inactive.

For the molecule `c1cc2c(c(N3CCNCC3)c1)OCCO2`, the result was inactive. The entry for `CCOC(=O)NC(=S)Nc1ccccc1NC(=S)NC(=O)OCC` is “inactive”. The entry for `COC(=O)c1c(C(F)F)nc(C(F)(F)F)c(C2=NCCS2)c1CC(C)C` is “inactive”; for `CCCCOC(=O)[C@@H](C)Oc1ccc(Oc2ccc(C#N)cc2F)cc1` it is “inactive”; for `ClCC(Cl)(Cl)Cl` it is “inactive”. Then `Nc1cc(Cl)ccc1O`, with “inactive”; and `COP(=S)(OC)Oc1ccc(S(N)(=O)=O)cc1`, with “inactive”.

Take `CCC(=O)C(CCN(C)C)(c1ccccc1)c1ccccc1`: the outcome was inactive. With `CC(C)CC(N(C)C)C1(c2ccc(Cl)cc2)CCC1` (stereo not given), the outcome was inactive. Then `Nc1n[nH]c(N)n1`, with “inactive”. The entry for `Cc1cnc[nH]1` is “inactive”. In the case of `CC(C)CC#N`, the outcome was inactive. Then `NC(=S)C(N)=S`, with “inactive”; and `COP(=S)(OC)Oc1c(Cl)cc(C)cc1Cl`, with “inactive”.

For `CCC(Cl)[N+](=O)[O-]` (stereo not given), the outcome was inactive.

In the case of `CC(Cl)(Cl)[N+](=O)[O-]`, the outcome was inactive. Then `CCOc1nc(C(Cl)(Cl)Cl)ns1`, with “inactive”. The entry for `CC(C)[N+](=O)[O-]` is “inactive”. Then `CCC(=O)c1ccccc1`, with “inactive”.

As to `CC(C(=O)c1ccccc1)N(C)C` (stereo not given), the outcome was inactive. On to `CC(C)(C)OC(=O)c1ncn2c1[C@@H]1CCCN1C(=O)c1c(Br)cccc1-2`, for which the result was inactive. The entry for `CC1(C)CON(Cc2ccccc2Cl)C1=O` is “inactive”; for `Nc1cc2c3c(c1)C(c1ccccc1)=N[C@@H](NC(=O)c1cccnc1)C(=O)N3CC2` it is “inactive”; for `CCC1(c2ccccc2)C(=O)NC(=O)NC1=O` it is “inactive”. Turning to `Clc1ccccc1N1CCNCC1`, the outcome was inactive. Then `CC(C)NCC(O)c1ccc(N)c(C#N)c1` (stereo not given), with “inactive”. The entry for `N#CC(CCc1ccc(Cl)cc1)(Cn1cncn1)c1ccccc1` (stereo not given) is “inactive”; for `COc1cc(OC)nc(NC(=O)NS(=O)(=O)c2ncccc2C(=O)N(C)C)n1` it is “inactive”; for `COc1cc(C[C@@H](C)N)c(OC)cc1C` it is “inactive”. Then `NC(=O)O`, with “inactive”; and `C[C@@H]1CN(C2CCC(C#N)(c3ccc(F)cc3)CC2)CC[C@]1(C(=O)O)c1ccccc1` (stereo not given in full), with “inactive”. Turning to `CC1COC2(c3ccccc3Cl)c3cc(Cl)ccc3NC(=O)CN12` (stereo not given), the result was inactive.

As to `CCC#N`, the result was inactive. The entry for `CN1C(=S)CN=C(c2ccccc2)c2cc(Cl)ccc21` is “inactive”; for `C[C@H]1CCC[C@H](O)CCCCCc2cc(O)cc(O)c2C(=O)O1` it is “inactive”; for `O=C(Oc1ccc(Br)cc1)N1CCN2CCC1CC2` it is “inactive”. The entry for `O=C(N[C@H]1CN2CCC1CC2)c1cc2ccoc2cn1` is “inactive”; for `O=[N+]([O-])c1cccc2cccnc12` it is “inactive”.

For `C(CCOCC1CO1)COCC1CO1` (stereo not given), the result was inactive.
